PKA-R2B act – PKA-R2B complex activation; PKA-R2B holoenzyme dissociation, Cy5-IP20 fluorescence polarization; R2B truncated from residue 108, S112A mutant; 0% DMSO only, 100% 113 µM cGMP; P22694+P31323; 340,000 tested, 0.079% active; activation, % at 11.4 µM;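 active = activation above a cutoff set at the mean over all compounds plus 3 SD, cut at about 18% in these data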;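 note: higher means more holoenzyme dissociation and a rise in polarization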
PKA-R1A activ – activators of PKA-R1A complex; PKA-R1A dissociation, Cy5-IP20 fluorescence polarization; scaled: DMSO 0%, 113 µM cGMP 100%; activation, % at 11.4 µM; 340,000 tested, 0.083% active;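 active = percent activation above the mean of all tested compounds plus 3 SD, cut at about 19% in these data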;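 note: higher means more PKAc released from R1A so a rise in polarization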
Rin1-Abl PPI inh – human Rin1-Abl interaction inhibition; 360,000 tested, 0.4% active; AID 588664; P00519+Q13671; inhibition, % at 7.35 µM; TR-FRET Rin1/Abl binding, biochemical; in the data active = inhibition above about 5%, passing the limit was not always enough
IDE act – boosts human insulin-degrading enzyme activity in HEK cells. P14735. FAbeta-B cleavage, fluorescence polarization; 0% vehicle, 100% cell-free pure enzyme wells. activation, % at 5.96 µM. 340,000 tested, 0.073% active;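 active = activation above the mean of all tested compounds plus 3 SD, set per screening campaign, cut at about 17% in these data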
IDE cell inh – cellular human IDE inhibition | P14735 | HEK cells, FAbetaB cleavage, fluorescence polarization | inhibition, % at 5.59 µM | 320,000 tested, 0.41% active;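 active = percent inhibition above the average of all tested compounds plus 3 SD, set per screening campaign, cut at about 16% in these data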;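 note: IDE supplied by intact live HEK cells; FP after avidin binding of uncleaved biotin substrate so inhibition keeps polarization high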
E coli Lon inh – inhibits E. coli Lon protease | P0A9M0 | inhibition, % at 7.94 µM | AID 602123 | 360,000 tested, 0.42% active | purified E. coli Lon protease, fluorescence polarization; in the data active = inhibition above about 13%, passing the limit was not always enough
Target sequence (P0A9M0 whole entry, looked up): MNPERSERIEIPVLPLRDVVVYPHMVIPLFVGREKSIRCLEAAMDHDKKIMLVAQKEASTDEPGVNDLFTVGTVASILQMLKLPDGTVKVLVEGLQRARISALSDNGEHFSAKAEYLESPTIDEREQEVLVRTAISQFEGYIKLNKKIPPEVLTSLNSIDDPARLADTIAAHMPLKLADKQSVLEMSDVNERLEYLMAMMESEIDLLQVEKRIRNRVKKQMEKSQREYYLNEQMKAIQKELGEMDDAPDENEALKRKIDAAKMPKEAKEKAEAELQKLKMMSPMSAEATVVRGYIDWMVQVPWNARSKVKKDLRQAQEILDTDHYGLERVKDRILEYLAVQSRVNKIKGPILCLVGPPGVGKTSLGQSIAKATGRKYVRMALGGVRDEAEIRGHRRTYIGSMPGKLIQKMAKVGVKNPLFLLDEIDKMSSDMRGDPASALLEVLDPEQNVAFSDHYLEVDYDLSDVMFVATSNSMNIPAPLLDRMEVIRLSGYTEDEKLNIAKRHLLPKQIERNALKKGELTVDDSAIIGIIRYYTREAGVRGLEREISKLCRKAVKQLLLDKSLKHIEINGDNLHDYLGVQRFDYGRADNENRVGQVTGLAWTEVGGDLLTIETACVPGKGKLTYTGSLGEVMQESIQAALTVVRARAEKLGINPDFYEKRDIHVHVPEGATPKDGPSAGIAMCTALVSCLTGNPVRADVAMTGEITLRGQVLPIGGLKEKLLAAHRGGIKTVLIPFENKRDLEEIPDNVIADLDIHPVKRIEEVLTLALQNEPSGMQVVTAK
E coli Lon conf – confirmation of E. coli Lon protease inhibitors | shares compounds with E coli Lon inh | purified E. coli Lon, fluorescence polarization | inhibition, % at 7.94 µM | 1,400 tested, 31% active | AID 602230; in the data active = inhibition above about 16%
Each line names hits and unclear results; the compound was inactive in the other large screens (follow-up assays come after a bar, where shown). In the library only some 1.3% were active in any assay of this set; here they are far more common.

Oc1ccccc1C=NN=Cc1c(O)ccc2ccccc12	none (no result: IDE cell inh)
C=CCc1cc(/C=C2/NC(=O)NC2=O)cc(OCC)c1O	none
Cc1cc(Br)cn2c(Cc3ccsc3)c(-c3ccccc3)nc12	E coli Lon inh 23.8 (no result: PKA-R2B act, PKA-R1A activ, IDE act, IDE cell inh) | E coli Lon conf inactive
O=C1N(Cc2cccnc2)C[C@@H]2C[C@@H](c3cccc(Oc4ccccc4)c3)N3CCC[C@@]123	none
COC(=O)CN(c1ccc2c(c1)OCO2)S(C)(=O)=O	E coli Lon inh 17.0 | E coli Lon conf inactive
Cn1c(COc2ccccc2Br)nc2ccccc21	none
Cc1ccc(-c2nc3c(C)cc(Br)cn3c2Cc2ccsc2)cc1	none (no result: PKA-R2B act, PKA-R1A activ, IDE act, IDE cell inh)
CC(=O)NCC(=O)OCC(=O)Nc1ccc(C(C)=O)cc1	none
C=CCn1c(=NC(=O)C2COc3ccccc3O2)sc2cc(S(N)(=O)=O)ccc21 (stereo unspecified)	E coli Lon inh 23 | E coli Lon conf inactive
COc1ccc(/C=C/C(=O)N2CCN(c3ccccn3)CC2)c(OC)c1OC	E coli Lon inh 62.5 | E coli Lon conf inactive
CCN1C(=O)C(CC(=O)NCc2ccc(Cl)cc2)N(CC)C1=O (stereo unspecified)	none
CN(C)c1cc2c3ccccc3n(C)c2cc1N	E coli Lon inh 41 (no result: IDE cell inh) | E coli Lon conf 52
CN(C)CCCN(C(=O)CCc1ccccc1)c1nc2ccc(F)cc2s1	none
Clc1ccc2nc(-c3ccco3)c(Cc3ccsc3)n2c1	none (no result: PKA-R2B act, PKA-R1A activ, IDE act, IDE cell inh)
CCCCCCCC1(C)NC(=O)N(c2ccccc2)N1 (stereo unspecified)	none
O=C(/C=C/c1ccccc1)Nn1c(-c2cccs2)nc2ccccc2c1=O	none
O=[N+]([O-])c1cccc(C(=S)N2CCN(c3ccc(F)cc3)CC2)c1	E coli Lon inh 56.1 | E coli Lon conf inactive
COc1cccc2c1C(=O)c1c(O)c3c(c(O)c1C2=O)C[C@@](O)(C(C)=O)C[C@@H]3O[C@H]1C[C@H](N)[C@H](O)[C@H](C)O1	IDE act 18.6, E coli Lon inh active (no result: IDE cell inh) | E coli Lon conf active
O=C1N[C@@H](Cc2ccccc2)C(=O)N2[C@H]1C[C@]1([C@]34C[C@H]5C(=O)N[C@@H](Cc6ccccc6)C(=O)N5[C@H]3N(S(=O)(=O)c3ccccc3)c3ccccc34)c3ccccc3N(S(=O)(=O)c3ccccc3)[C@H]21	E coli Lon inh 54.8 | E coli Lon conf inactive
CC1CCc2c(cnc3ncnn23)C1 (stereo unspecified)	none
CN(C)CCOc1cc(Cl)cc(Cl)c1	none
COC(=O)c1ccccc1NC(=O)N[C@@H](C)C(=O)OC	E coli Lon inh 16 | E coli Lon conf inactive
Cc1ccc(N2C(=O)C3C(C(=O)c4ccccc4)=NN(c4ccccc4)C3C2=O)cc1 (stereo unspecified)	none
O=C(CN1C(=O)NC2(CCCCC2)C1=O)Nc1ccc2[nH]c(=O)[nH]c2c1	E coli Lon inh 40 | E coli Lon conf inactive
O=C(NCc1ccncc1)C(F)(F)C(F)(F)C(=O)NCc1ccncc1	E coli Lon inh 16.6 | E coli Lon conf inactive
O=C(c1cc2ccccc2o1)N1CCN(S(=O)(=O)c2cccs2)CC1	none
CCOC(=O)c1c2c3c(cccc3[nH]c1=O)C(=O)c1ccccc1-2	none
CCOc1ccc(-c2c[n+](=O)c3c(n2[O-])CCCC3)c(OCC)c1	E coli Lon inh 68.1 | E coli Lon conf inactive
CCOc1ccccc1/C=C(\C#N)C(=O)NC1CC1	none (no result: PKA-R2B act, PKA-R1A activ, IDE act)
CC(=O)OCC(=O)Nc1ccc(C(C)=O)cc1	E coli Lon inh 28 | E coli Lon conf inactive
COc1ccc2c(c1)[nH]c1c(N3CCN(Cc4ccc5c(c4)OCO5)CC3)ncnc12	none
Oc1ccc2nnc3c(Br)cnn3c2c1	E coli Lon inh 134.3 | E coli Lon conf 144.5
Cc1ccc2cc3cc(C(=O)N(CC(=O)NC4CCCC4)c4cccc(C)c4C)sc3nc2c1	none
Cc1ccc(NC(=O)CN(C)C(=O)CSc2nc3ccccc3o2)cc1	none
Cc1ccc(CN2CCNC(=O)C2CC(=O)N(C)CCc2ccccc2)cc1 (stereo unspecified)	E coli Lon inh 23.3 | E coli Lon conf inactive
Cn1c(=O)c(Nc2ccc(Cl)cc2)c2c3c(cccc31)C(=O)c1ccccc1-2	none (no result: PKA-R2B act, PKA-R1A activ, Rin1-Abl PPI inh, IDE act, E coli Lon inh)
O=C1NC[C@@H](CCCCN2C[C@H](Cc3ccc(O)cc3)N(CCc3ccccc3)C(=O)C2=O)N(CCc2ccc(O)cc2)C1=O	none (no result: PKA-R2B act, PKA-R1A activ, Rin1-Abl PPI inh, IDE act, IDE cell inh)
CCCC1=C(C(=O)OCC)C(c2ccc(O)cc2)n2ncnc2N1 (stereo unspecified)	none
Cc1c(C)n(C)c2ccc(C(=O)NCCCN3CCOCC3)cc12	E coli Lon inh 56 | E coli Lon conf inactive
CCc1c(C(C)S(=O)(=O)c2ccc(C)cc2)[nH]c(=O)n1-c1ccc(C)cc1 (stereo unspecified)	E coli Lon inh 63 | E coli Lon conf inactive
CCOC(=O)N1CCC(NC(=O)Cn2c3c(c(-c4ccccc4Cl)cc2=O)CCC3)CC1	E coli Lon inh 19.8 | E coli Lon conf inactive
COC(=O)C(Cc1ccccc1)NC(=O)CC(C)CC(=O)Nc1ccc(C)cc1 (stereo unspecified)	none
CCOC(=O)C1=C(CSc2nc3c(cc2C#N)CN(C)CC3)OC(N)=C(C#N)C1c1ccncc1 (stereo unspecified)	E coli Lon inh 35 | E coli Lon conf inactive
CC(=O)Nc1ccc(NC(=O)[C@H](C)NC(=O)c2ccco2)cc1	E coli Lon inh 53 | E coli Lon conf inactive
CC(=O)[C@]1(O)Cc2c(O)c3c(c(O)c2[C@@H](O[C@H]2C[C@H](N)[C@H](O)[C@H](C)O2)C1)C(=O)c1ccccc1C3=O	none (no result: PKA-R2B act, PKA-R1A activ, Rin1-Abl PPI inh, IDE act, E coli Lon inh)
O=C(Cn1sc2ccccc2c1=O)NC12CC3CC(CC(C3)C1)C2	IDE cell inh 57.6, E coli Lon inh 16.1 | E coli Lon conf inactive
CC(=O)NC(CC(=O)NC1CCCc2ccccc21)c1ccccc1 (stereo unspecified)	none
O=C(CCCOC(=O)c1ccc(O)cc1O)c1ccc(Br)cc1	E coli Lon inh 20.5 (no result: IDE cell inh) | E coli Lon conf inactive
CN1CCN(C(c2ccc(F)cc2)c2ccc3cccnc3c2O)CC1 (stereo unspecified)	E coli Lon inh 25.5 (no result: IDE cell inh) | E coli Lon conf inactive
COc1ccc(/C=C2\SC(=S)N(CCC(=O)N3CCCCC3)C2=O)cc1	none
CC(C)CCOc1ccc(C(=O)O)cc1	none
COc1ccccc1-c1ccc2c(c1)C(C)(Cc1ccc(F)c(Cl)c1)C(=O)N2 (stereo unspecified)	E coli Lon inh 16 (no result: PKA-R2B act, PKA-R1A activ, IDE act, IDE cell inh) | E coli Lon conf inactive
CCCOc1ccc(C2C(C(=O)c3ccc(C)o3)=C(O)C(=O)N2Cc2cccnc2)cc1 (stereo unspecified)	none (no result: PKA-R2B act, PKA-R1A activ, Rin1-Abl PPI inh, IDE act, E coli Lon inh)
